# In the supplement of paper PMC6555819:
# Tested on: PXR:RXRa (NR concentration 270 nM, RXRa partner concentration 90 nM)
# Test: PBM binding z-score (relative to random genomic background probes); higher = stronger binding; sequences stand for … in GC…GCGATTGACAGCGTAGAATGAAGG
# How it was run: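 Scanned fluorescence from custom Agilent 4×180K protein-binding microarrays was regression-normalized. Binding z-scores use random background probes as reference. Ligand-free nuclear receptor dimers were incubated on the arrays for 1 h and detected with antibodies against each partner (one per run).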
row,Sequence,PBM binding z-score
1,CGTCCAAGGTCAAGGTCGGTGAAAGAGACTCGAA,4.31
2,TCTTGTAGATCAATAGAGGTTCAGAAAGTGCGCT,1.06
3,CCTACTGGGCCAACGTCATTGATCAGTCAAAGCA,-0.583
4,AGAACGAGGGCACGCAGAGTTGATAGCAGAGTAG,1.55
5,GCCTATAGGTAATACAAGGTGAAAGTCCGATTGT,0.642
6,TAGCCTAGGTCATTGGGCGAGTATAGTACGCATC,1.59
7,ACAGACAGGTGAGTGAAGGTAACTAAGCTGGACG,-0.279
8,TTACCAAGTTGAGCTGAGGTCGTTGATCCAACTC,3.88
9,TGAGTGAGGTTAAAGATCAGGGAACGTGGCGTCG,2.13
10,CCTCGGAGGACTGAAGGTCAGAGCTGTCCGCTTT,1.32
11,CCTACTGGGCCACGGTCATTGATCAGTCAAAGCA,-0.436
12,GGAACGAGGACATTCGAGTTGATAGCATGGCGAT,0.468
13,CTACCAAGGAGAACAAGGTCGTTGATTACTATTC,1.23
14,TCGAGTAGGTTGGGGGCATTCAGAATGGCGTCGA,2.82
15,CCAGATAGGTGAAAGGTAACTCAGTCTGGTACGC,1.02
16,ACTCGGAGGACAAAGGCCAGAGCTACGCCAGTGA,-0.788
17,CAAACTAGGTCAAGTTCAAAGTCGGTTTGTGCCA,5.1
18,GTACCAAGGTGGATAGGTCGTTGATGAGTAGGCG,-0.207
19,TCTGCTCGGTCAGTTGGTCAGCTAACGAGCTGCC,-0.447
20,CATACAGTGTCAGCTAGGCCAGAGTAGGGACGGC,-0.453
21,CGTCCAAGGACAAAGGTCAGTGAAGAGATGACGG,3.18
22,TCTATTACTTGATTAGGGCAACCGAAACAGCGGA,0.583
